In PubChem BioAssay (NCATS):
Where “and” joins values, the source holds several entries; their conditions need not be identical. Identical values can stand only once. Inconclusive results are not listed. Values without a mark were called inactive. Calls follow the shape of the dose curve; as a rule, active = well fitted inhibition curve with a large enough effect; inconclusive = small, poorly fitted or top-dose-only effect; inactive = flat fitted curve, though single readings scatter. Where a SMILES comes first, the peptide text is derived from it. Bridges are numbered along the chain shown (N, C = ends). [ ]: non-standard residue; d: D form. The star is where a group is joined. X1 = CC[C@@H](C)[C@@H](N)C1=N[C@H](C(=O)*)CS1; d(aIle) = CC[C@H](C)[C@@H](N)C(=O)O; dOrn = NCCC[C@@H](N)C(=O)O

These molecules were tested on KB-3-1 (assay: Cytotoxic Profiling of Annotated Libraries Using Quantitative High-Throughput Screening (AID 1296008; also: nearly all actives have a fitted effect of over 60% in size)). Conditions: Five cell lines viability, CellTiter-Glo ATP luminescence, 48-72 h; max response: hits give low values.
Procedure, shortened: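 Cells exposed to compounds for 48 or 72 hr at 37 degrees Celsius. Viability read as ATP-coupled luminescence with CellTiter-Glo after 10 min at room temperature.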
% is scaled to controls: 0 for no effect and ±100 for the full control effect.

Row | SMILES | max response
1 | CN1C(=O)C[C@@H](C(=O)N[C@@H](Cc2cnc[nH]2)C(=O)N2CCC[C@H]2C(N)=O)NC1=O | 5.84%
2 | O=C(O[C@H]1CN2CCC1CC2)N1CCc2ccccc2[C@@H]1c1ccccc1 | 8.58%
3 | CCCc1ccc(C(=O)O)cc1 | 8.62%
4 | CC12CCC(C[N+](C)(CCC[N+](C)(C)C)C1)C2(C)C (stereo not given) | -0.0096%
5 | CC[C@@H](C)[C@@H](N)C1=N[C@H](C(=O)N[C@@H](CC(C)C)C(=O)N[C@@H](CCC(=O)O)C(=O)N[C@@H](C(=O)N[C@@H]2CCCCNC(=O)[C@@H](CC(N)=O)NC(=O)[C@@H](CC(=O)O)NC(=O)[C@@H](Cc3cnc[nH]3)NC(=O)[C@@H](Cc3ccccc3)NC(=O)[C@@H]([C@H](C)CC)NC(=O)[C@@H](CCCN)NC2=O)[C@@H](C)CC)CS1 (X1-LE[d(aIle)][dK][dOrn][dI][dF][dH][dD][dN]; lactam 4-C) | 3.54% and -18.2%
6 | CC(C)C[C@H](NC(=O)[C@@H](COC(C)(C)C)NC(=O)[C@H](Cc1ccc(O)cc1)NC(=O)[C@H](CO)NC(=O)[C@H](Cc1c[nH]c2ccccc12)NC(=O)[C@H](Cc1cnc[nH]1)NC(=O)[C@@H]1CCC(=O)N1)C(=O)N[C@@H](CCCN=C(N)N)C(=O)N1CCC[C@H]1C(=O)NNC(N)=O | -3.63% and -15.5%
7 | Cc1cc(=O)c(C(=O)N[C@@H](C(=O)N[C@@H]2C(=O)N3C(C(=O)O)=C(CSc4nnnn4C)CS[C@H]23)c2ccc(O)cc2)c[nH]1 | 0.794%
8 | CC(C)(C)NCC(O)c1ccc(O)c(CO)n1 (stereo not given) | -3.71%
9 | NCC[C@H](O)C(=O)N[C@@H]1C[C@H](N)[C@@H](O[C@H]2O[C@H](CN)CC[C@H]2N)[C@H](O)[C@H]1O[C@H]1O[C@H](CO)[C@@H](O)[C@H](N)[C@H]1O | 4.22%
10 | CC(C)=CCC/C(C)=C/CC/C(C)=C/CC/C=C(\C)CC/C=C(\C)CCC=C(C)C | 6.34% and -6.32%
11 | CNC(=O)[C@H](Cc1c[nH]c2ccccc12)NC(=O)[C@@H](CC(=O)NO)CC(C)C | -8.09%
12 | O=C(O)c1ccc(OCCn2ccnc2)cc1 | 6.76%
13 | N[C@H](CC(=O)O)C(=O)O | 11.5%
14 | O=C(CCCN1CCC(C(=O)c2ccc(F)cc2)CC1)c1ccc(F)cc1 | 33.7%
15 | CC1CCCCN1CCCOC(=O)c1ccccc1 (stereo not given) | 7.8%
16 | C=N[C@@H](C(=O)N[C@@H]1C(=O)N2[C@@H]1SC(C)(C)[C@@H]2C(=O)O)c1ccccc1 | 0.762%
17 | C[C@@H]1C[C@H]2[C@@H]3C[C@H](F)C4=CC(=O)C=C[C@]4(C)[C@@]3(Cl)[C@@H](O)C[C@]2(C)[C@H]1C(=O)COC(=O)C(C)(C)C | 41.6%
18 | CCCCCCCCCCCCCCCCCC(=O)OCC(C)O (stereo not given) | -14.3%
19 | NC[C@@H]1O[C@H](O[C@H]2[C@@H](O)[C@H](O[C@@H]3[C@@H](O)[C@H](N)C[C@H](N)[C@H]3O[C@H]3O[C@H](CO)[C@@H](O)[C@H](O)[C@H]3N)O[C@@H]2CO)[C@H](N)[C@@H](O)[C@@H]1O | 5.13%
20 | Cc1nc(NS(=O)(=O)c2ccc(N)cc2)nc(C)c1Br | 9.38%
21 | CC1=C(/C=C/C(C)=C/C=C/C(C)=C/C(=O)Oc2c(C)c(C)c3c(c2C)CC[C@@](C)(CCC[C@H](C)CCC[C@H](C)CCCC(C)C)O3)C(C)(C)CCC1 | -1.1%
22 | C=C1CC[C@H](O)CC1=C/C=C1\CCC[C@]2(C)[C@@H]([C@H](C)CC[C@@H](O)C(C)(C)O)CC[C@@H]12 | 6.41%
23 | CC(C)C[C@H](NC(=O)[C@@H](Cc1c[nH]c2ccccc12)NC(=O)[C@H](Cc1ccc(O)cc1)NC(=O)[C@H](CO)NC(=O)[C@H](Cc1c[nH]c2ccccc12)NC(=O)[C@H](Cc1cnc[nH]1)NC(=O)[C@@H]1CCC(=O)N1)C(=O)N[C@@H](CCCN=C(N)N)C(=O)N1CCC[C@@H]1C(=O)NCC(N)=O | 0.539%
24 | CC(C)NCC(O)COc1ccccc1-n1cccc1 (stereo not given) | 24.4%
25 | COC1[C@@H](O[C@@H]2O[C@H](C)[C@@H](O[C@H]3C[C@@](C)(O)[C@H](OC(=O)CC(C)C)[C@H](C)O3)[C@H](N(C)C)[C@H]2O)[C@@H](CC=O)C[C@@H](C)[C@@H](O)/C=C/C=C/C[C@@H](C)OC(=O)C[C@H]1OC(C)=O (stereo not given in full) | -19.6%
